Measurements taken from PubChem BioAssay (NCATS).
Results filed as inconclusive are left out. Some of the results follow. Calls of active or inactive are those of the source. Unless noted, the call rests on the fitted dose curve; in most records, active means well fitted curve in the direction sought with a large enough effect; inconclusive means small, poorly fitted or top-dose-only effect, or another doubt; inactive means no such curve, though single readings can be large; an effect the other way counts as inactive or inconclusive.

How the values were obtained:
[1] = biological target: DNA repair nuclease/redox regulator APEX1 (Homo sapiens) (UniProt P27695); assay: Confirmation qHTS Assay for Inhibitors of the Human Apurinic/apyrimidinic Endonuclease 1 (APE1) (AID 2572); conditions: purified APE1, fluorogenic abasic-site DNA cleavage; series mostly up to 57.1 µM; further: nearly all actives have a fitted effect of over 30% in size; further: potency means the concentration at half of the fitted maximal effect
Chain of DNA repair nuclease/redox regulator APEX1 (Homo sapiens) (P27695 whole entry, looked up): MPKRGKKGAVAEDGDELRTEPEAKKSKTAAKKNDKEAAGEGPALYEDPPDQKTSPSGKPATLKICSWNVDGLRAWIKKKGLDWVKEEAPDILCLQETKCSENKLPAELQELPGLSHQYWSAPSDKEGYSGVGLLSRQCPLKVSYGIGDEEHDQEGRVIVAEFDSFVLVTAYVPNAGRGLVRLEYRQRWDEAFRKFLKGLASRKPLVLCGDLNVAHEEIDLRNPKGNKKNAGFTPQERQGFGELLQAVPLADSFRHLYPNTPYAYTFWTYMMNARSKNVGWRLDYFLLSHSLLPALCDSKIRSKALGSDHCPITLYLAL
Outline: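 Cleavage of a tetrahydrofuran abasic site in a 50 nM (final) TAMRA/BHQ-2 duplex was tracked by rising fluorescence, measured in kinetic mode; reaction progress computed from the first-to-third read difference.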

[2] = biological target: Luciferin 4-monooxygenase (Photinus pyralis) (UniProt P08659); assay: Biochemical firefly luciferase enzyme assay for NPC (AID 624030);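 further: purified P. pyralis luciferase at 10 nM with luciferin and ATP substrate; nearly all actives have a fitted effect of over 70% in size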; conditions: purified P. pyralis luciferase, luminescence, 5 min; series mostly up to 58.6 µM
Chain of Luciferin 4-monooxygenase (Photinus pyralis) (P08659 whole entry, looked up): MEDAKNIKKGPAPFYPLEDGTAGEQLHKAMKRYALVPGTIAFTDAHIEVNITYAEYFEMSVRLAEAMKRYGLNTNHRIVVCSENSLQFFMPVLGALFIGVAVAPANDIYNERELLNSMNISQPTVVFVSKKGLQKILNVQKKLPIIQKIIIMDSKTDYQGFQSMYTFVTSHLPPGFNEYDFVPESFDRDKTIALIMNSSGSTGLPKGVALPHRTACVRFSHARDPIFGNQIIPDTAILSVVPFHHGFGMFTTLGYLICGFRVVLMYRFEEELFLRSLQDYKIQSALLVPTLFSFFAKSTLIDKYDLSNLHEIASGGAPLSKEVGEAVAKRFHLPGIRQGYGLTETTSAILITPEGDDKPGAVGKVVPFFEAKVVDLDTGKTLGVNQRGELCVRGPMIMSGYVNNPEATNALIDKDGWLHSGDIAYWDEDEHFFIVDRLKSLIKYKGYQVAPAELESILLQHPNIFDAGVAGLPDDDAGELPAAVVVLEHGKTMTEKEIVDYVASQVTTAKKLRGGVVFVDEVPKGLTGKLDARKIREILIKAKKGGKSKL
Outline: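 Purified P. pyralis luciferase at 10 nM in 50 mM Tris Acetate (final), luminescence read within 5 minutes of enzyme addition to compounds. Activity normalised to PTC124 versus DMSO; concentration-response curves classed by r2, magnitude and activity.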

[3] = S16 Schwann cell viability assay (CellTiter-Glo assay) (AID 624031); conditions: S16 rat Schwann cells viability, 24 h; series mostly up to 57.5 µM;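 further: cellular ATP luminescence as a viability measure; nearly all actives have a fitted effect of over 70% in size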
Outline: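 CellTiter-Glo ATP luminescence counter-screen in untransfected S16 rat Schwann cells, 24h compound exposure at 37 degree Celsius after overnight seeding (500-750 cells/well); response scaled between cell-free wells and DMSO (0% activity), curves classed by r2 and magnitude.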

[4] = S16 Schwann cell PMP22 intronic element beta-lactamase assay (AID 624044; calls by dose curve; further: nearly all actives have a fitted effect of over 15% in size); conditions: S16 rat Schwann cells, PMP22 element beta-lactamase FRET, 24 h; series mostly up to 38.3 µM
Outline: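 Beta-lactamase reporter under a PMP22 intronic regulatory element in stable S16 rat Schwann cells; 24 h compound exposure. 460 nm blue signal normalized between DMSO (0%) and potassium clavulanate, with 535 nm FRET tracking viability; curves classed by r2 and response.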

[5] = test system: 3D7; assay: qHTS profiling for inhibitors of Plasmodium falciparum proliferation (AID 504749); further: nearly all actives have a fitted effect of over 60% in size; further: potency means the concentration at half of the fitted maximal effect; conditions: P. falciparum in erythrocytes, SYBR Green DNA, 72 h; series mostly up to 28.7 µM
Outline: (§1)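 Each compound contacts P. falciparum-infected red blood cells for 72 h at 37 C; lysis buffer (Tris, EDTA, saponin, Triton X, SYBR Green I) is added and fluorescence measured next morning; values normalized to controls.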

[6] = test system: ATS189; assay: as above; conditions: P. falciparum in erythrocytes, SYBR Green DNA, 72 h; series mostly up to 28.7 µM
Outline: as §1

[7] = test system: ATS95; assay: as above; conditions: P. falciparum in erythrocytes, SYBR Green DNA, 72 h; series mostly up to 28.7 µM
Outline: as §1

[8] = test system: CP260; assay: as above; conditions: P. falciparum in erythrocytes, SYBR Green DNA, 72 h; series mostly up to 28.7 µM
Outline: as §1

[9] = test system: CP265; assay: as above; conditions: P. falciparum in erythrocytes, SYBR Green DNA, 72 h; series mostly up to 28.7 µM
Outline: as §1

[10] = test system: CP286; assay: as above; conditions: P. falciparum in erythrocytes, SYBR Green DNA, 72 h; series mostly up to 28.7 µM
Outline: as §1

[11] = test system: CP335; assay: as above; conditions: P. falciparum in erythrocytes, SYBR Green DNA, 72 h; series mostly up to 28.7 µM
Outline: as §1

[12] = test system: DIV30; assay: as above; conditions: P. falciparum in erythrocytes, SYBR Green DNA, 72 h; series mostly up to 28.7 µM
Outline: as §1

[13] = test system: Dd2; assay: as above; conditions: P. falciparum in erythrocytes, SYBR Green DNA, 72 h; series mostly up to 28.7 µM
Outline: as §1

[14] = test system: ECU; assay: as above; conditions: P. falciparum in erythrocytes, SYBR Green DNA, 72 h; series mostly up to 28.7 µM
Outline: as §1

[15] = test system: GB4; assay: as above; conditions: P. falciparum in erythrocytes, SYBR Green DNA, 72 h; series mostly up to 28.7 µM
Outline: as §1

[16] = test system: P93_24; assay: as above; conditions: P. falciparum in erythrocytes, SYBR Green DNA, 72 h; series mostly up to 28.7 µM
Outline: as §1

[17] = test system: PC15; assay: as above; conditions: P. falciparum in erythrocytes, SYBR Green DNA, 72 h; series mostly up to 28.7 µM
Outline: as §1

[18] = test system: PC26; assay: as above; conditions: P. falciparum in erythrocytes, SYBR Green DNA, 72 h; series mostly up to 28.7 µM
Outline: as §1

[19] = test system: TAB165; assay: as above; conditions: P. falciparum in erythrocytes, SYBR Green DNA, 72 h; series mostly up to 28.7 µM
Outline: as §1

[20] = biological target: Cytochrome P450 3A4 (Homo sapiens) (UniProt P08684); assay: qHTS Assay for Inhibitors and Substrates of Cytochrome P450 3A4 (AID 884); conditions: recombinant CYP3A4, Luciferin-PPXE luminescence; series mostly up to 57.1 µM; further: nearly all actives have a fitted effect of over 50% in size; further: potency means the concentration at half of the fitted maximal effect
Chain of Cytochrome P450 3A4 (Homo sapiens) (P08684 whole entry, looked up): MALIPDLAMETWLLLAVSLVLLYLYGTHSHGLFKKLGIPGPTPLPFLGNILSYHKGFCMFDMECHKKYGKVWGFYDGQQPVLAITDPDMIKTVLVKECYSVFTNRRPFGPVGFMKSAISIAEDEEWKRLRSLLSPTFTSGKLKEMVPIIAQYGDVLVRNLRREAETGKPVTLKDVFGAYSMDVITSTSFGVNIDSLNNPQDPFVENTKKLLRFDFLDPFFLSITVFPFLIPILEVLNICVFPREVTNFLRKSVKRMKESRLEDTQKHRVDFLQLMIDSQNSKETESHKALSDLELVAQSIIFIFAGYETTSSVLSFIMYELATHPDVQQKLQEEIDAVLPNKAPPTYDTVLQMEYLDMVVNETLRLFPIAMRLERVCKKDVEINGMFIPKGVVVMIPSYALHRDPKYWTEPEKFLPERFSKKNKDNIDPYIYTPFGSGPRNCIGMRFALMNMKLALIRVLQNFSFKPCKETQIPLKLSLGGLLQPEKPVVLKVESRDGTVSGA
Outline: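 Luminescent readout of luciferin produced by CYP3A4 (20 nM) dealkylation of Luciferin-PPXE, 25 uM (its KM). NADPH-driven reaction ran 60 min at RT after 10 min compound preincubation; data scaled to 57 uM ketoconazole as 100% inhibition.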

Measured: Potency

CC(=O)NS(=O)(=O)c1ccc(NC(=O)C2C3C=CC(C3)C2C(=O)O)cc1 (stereo not given)
inactive: [1]

O=C(NCc1ccccn1)c1ccc2nc(-c3ccco3)c(-c3ccco3)nc2c1
active: [1] 8.91 µM

CC(C)(C)C(=O)OCc1nc(-c2ccc(O)c(O)c2)cs1
active: [1] 11.2 µM

N#Cc1ccccc1CN1C(=O)S/C(=C/c2cccn2-c2cccc(C(=O)O)c2)C1=O
active: [1] 14.1 µM

CC(C)(C)NC[C@@H](O)c1ccc(O)c(CO)n1
not listed: [1] | [20]
inactive: all other assays above

COc1ccccc1-c1nc(NCc2ccccc2)c2ccccc2n1
active: [20] 3.98 µM

C[C@]12CC[C@H]3c4ccc(O)cc4CC[C@@H]3[C@H]1CC[C@@H]2OC(=O)CCC1CCCC1
active: [13] 14.1 µM | [15] 12 µM | [17] 12.6 µM
inactive: [2] | [4] | [7]

O=C(O)[C@@H](S)[C@H](S)C(=O)O
inactive: [2] | [3] | [4]
active: [5] 8.91 µM | [7] 6.31 µM | [8] 5.01 µM | [9] 8.91 µM | [10] 7.08 µM | [11] 6.75 µM | [12] 6.75 µM | [14] 11.2 µM | [15] 13.5 µM | [16] 4.47 µM | [18] 8.49 µM | [19] 11.2 µM

CNc1ncncc1-c1ccc(C(=O)N(C)C)cc1
active: [20] 5.01 µM

NS(=O)(=O)c1cc2c(cc1Cl)N[C@H](Cc1ccccc1)NS2(=O)=O
not listed: [1] | [3] | [7] | [20]
inactive: all other assays above

COc1ccc2cc1Oc1ccc(cc1)C[C@H]1c3cc(c(OC)cc3CCN1C)Oc1c(OC)c(OC)cc3c1[C@@H](C2)N(C)CC3
inactive: [20]

CN(C)[C@H]1C(=O)C(C(=O)NCN2CCCC2)=C(O)[C@]2(O)C(=O)C3=C(O)c4c(O)cccc4[C@](C)(O)[C@H]3C[C@H]12
not listed: [1] | [2] | [15] | [20]
inactive: all other assays above

Cc1cn([C@H]2C[C@H](N=[N+]=[N-])[C@H](CO)O2)c(=O)[nH]c1=O
not listed: [1] | [4] | [12] | [20]
inactive: all other assays above

O=C(O)c1cc(N=Nc2ccc([N+](=O)[O-])cc2)ccc1O
inactive: [20]
